Measured values from PubChem BioAssay (Tox21).
Records with an inconclusive call do not appear. Entries that show only a call come without a potency. Unmarked numbers belong to inactive results. Calls of active or inactive are those of the source. The call rests on the fitted dose curve; in most records, active means well fitted activation curve with a large enough effect; inconclusive means small, poorly fitted or top-dose-only effect; inactive means flat fitted curve, though single readings scatter. Positions of bridges follow the written chain, without caps; N, C: chain ends. Non-standard residues stand in square brackets, D forms with d. Residues, ends and D or L forms follow the SMILES beside them. *: point of attachment. X1 = CC[C@@H](C)[C@@H](N)C1=N[C@H](C(=O)*)CS1; d(aIle) = CC[C@H](C)[C@@H](N)C(=O)O; dOrn = NCCC[C@@H](N)C(=O)O

Test: qHTS assay to identify small molecule phospholipidosis (PLD) inducers (AID 1259344)
Conditions: HepG2 phospholipidosis, LipidTOX Red imaging, 24 h; series mostly up to 38.3 µM
Summary of the method: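 Fluorescent phospholipid staining (LipidTOX Red) measured by automated microscopy in fixed HepG2 cells after 24 h treatment; nuclei counterstained with Hoechst 33342; amiodarone as reference inducer.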

Structure (SMILES)	Potency	PLD induction
OCC1(CO)COC(C(Cl)(Cl)Cl)OC1	inactive	
CCN(CC)CCn1c(=O)c(Cc2ccc(OC)cc2)nc2ccccc21		1.39% [at 7.66 µM]
Cc1cn([C@H]2C[C@H](O)[C@@H](CO)O2)c(=O)[nH]c1=O	inactive	
C=C(Nc1ccc(OCC)cc1)Nc1ccc(OCC)cc1	inactive	
COC1=C(OC)C(=O)C(C/C=C(\C)CC/C=C(\C)CC/C=C(\C)CC/C=C(\C)CC/C=C(\C)CC/C=C(\C)CC/C=C(\C)CC/C=C(\C)CC/C=C(\C)CCC=C(C)C)=C(C)C1=O	inactive	
O=P(O)(O)OP(=O)(O)OP(=O)(O)O	inactive	
CC[C@@H](C)[C@@H](N)C1=N[C@H](C(=O)N[C@@H](CC(C)C)C(=O)N[C@@H](CCC(=O)O)C(=O)N[C@@H](C(=O)N[C@@H]2CCCCNC(=O)[C@@H](CC(N)=O)NC(=O)[C@@H](CC(=O)O)NC(=O)[C@@H](Cc3cnc[nH]3)NC(=O)[C@@H](Cc3ccccc3)NC(=O)[C@@H]([C@H](C)CC)NC(=O)[C@@H](CCCN)NC2=O)[C@@H](C)CC)CS1 (X1-LE[d(aIle)][dK][dOrn][dI][dF][dH][dD][dN]; lactam 4-C)	inactive	
CO[C@H]1C[C@@H]2CC[C@@H](C)[C@@](O)(O2)C(=O)C(=O)N2CCCC[C@H]2C(=O)O[C@H]([C@H](C)C[C@@H]2CC[C@@H](O)[C@H](OC)C2)CC(=O)[C@H](C)C=C(C)[C@@H](O)[C@@H](OC)C(=O)[C@H](C)C[C@H](C)/C=C/C=CC=C1C	inactive	
NC(=O)[C@@H]1C[C@]2(NC(=O)NC2=O)c2cc(F)ccc2O1	inactive	
CCCCCCOC(=O)c1cccnc1	inactive	
COc1cc2c(cc1O)CCN[C@]21CS[C@@H]2c3c(OC(C)=O)c(C)c4c(c3[C@H](COC1=O)N1[C@@H]2[C@H]2c3c(cc(C)c(OC)c3O)C[C@@H]([C@@H]1O)N2C)OCO4	inactive	
CCN(CC)CCOC[C@H]1O[C@@H](O)[C@H](OCCN(CC)CC)[C@@H](O)[C@@H]1O	inactive	
CCc1cn([C@H]2C[C@H](O)[C@@H](CO)O2)c(=O)[nH]c1=O	inactive	
CC(C)CCC[C@@H](C)[C@H]1CC[C@H]2[C@@H]3CC[C@@H]4C[C@H](O)CC[C@]4(C)[C@H]3CC[C@]12C	inactive	
NCCO/C=C/[C@H](N)C(=O)O	inactive	
CC[C@H]1OC(=O)C[C@@H](O)[C@H](C)[C@@H](O[C@@H]2O[C@H](C)[C@@H](O[C@H]3C[C@@](C)(O)[C@@H](O)[C@H](C)O3)[C@H](N(C)C)[C@H]2O)[C@@H](CC=O)C[C@@H](C)C(=O)/C=C/C(C)=C/[C@@H]1CO[C@@H]1O[C@H](C)[C@@H](O)[C@@H](OC)[C@H]1OC	inactive	
C=CC[N+]1([C@H]2C[C@H]3[C@@H]4CC[C@H]5C[C@H](O)[C@@H](N6CCOCC6)C[C@]5(C)[C@H]4CC[C@]3(C)[C@H]2OC(C)=O)CCCC1	inactive	
C=CCN1C(=O)C(CC(C)C)NC1=S (stereo not given)	inactive	
CCC[C@@H]1C[C@@H](C(=O)N[C@@H]([C@H]2O[C@H](SC)[C@H](OP(=O)(O)O)[C@@H](O)[C@H]2O)[C@H](C)Cl)N(C)C1	inactive	
CC(C)=CCC/C(C)=C/CC/C(C)=C/CC/C(C)=C/CC1=C(C)C(=O)c2ccccc2C1=O	inactive	

Structure (SMILES)	Potency	PLD induction
COc1ccc(/C=N/NC(=O)c2ccncc2)c(C(=O)O)c1OC	inactive	
Cc1cc(CC(C)CC(C)(C)C)n(O)c(=O)c1 (stereo not given) (tested in a mixture with another compound)	inactive	
C[C@@H]1O[C@@H]1P(=O)(O)O	inactive	
CCCCCCCCCCCC[n+]1ccc2ccccc2c1	inactive	
O=C(O)c1cc(=O)c2c3nc4ccccc4oc-3cc(=O)c2[nH]1	inactive	
COc1cc(NS(C)(=O)=O)ccc1Nc1c2ccccc2nc2ccccc12	inactive	
CON=C1C[C@]2(C[C@@H]3C[C@@H](C/C=C(\C)C[C@@H](C)/C=C/C=C4\CO[C@@H]5[C@H](O)C(C)=C[C@@H](C(=O)O3)[C@]45O)O2)O[C@H](/C(C)=C/C(C)C)[C@H]1C	inactive	
N[C@@H](Cc1cnc[nH]1)C(=O)O	inactive	
C[C@@H]1C(=O)NC2=Nc3cccc(Cl)c3CN21	inactive	
CNC(=O)OCc1cccc(COC(=O)NC)n1	inactive	
NC(=O)C1c2ccccc2CCc2ccccc21	inactive	
c1ccc2c(c1)OCC(CN1CCCCC1)O2 (stereo not given)	inactive	
C/C(=C\C(=O)OCCCCCCCCC(=O)O)C[C@@H]1OC[C@H](C[C@@H]2O[C@H]2[C@@H](C)[C@H](C)O)[C@@H](O)[C@H]1O	inactive	
NC(=O)c1cc[n+](CC2=C(C(=O)O)N3C(=O)[C@@H](NC(=O)C(c4ccccc4)S(=O)(=O)[O-])[C@H]3SC2)cc1 (stereo not given in full)	inactive	
CCCn1c(=O)[nH]c(=O)c2[nH]cnc21	inactive	
COc1ccc(/C=C/C(=O)O)cc1	inactive	
CC/C(=C(/CC)c1ccc(OP(=O)(O)O)cc1)c1ccc(OP(=O)(O)O)cc1	inactive	
CSCC[C@H](NC(=O)[C@H](Cc1ccc(OS(=O)(=O)O)cc1)NC(=O)[C@@H](N)CC(=O)O)C(=O)NCC(=O)N[C@@H](Cc1c[nH]c2ccccc12)C(=O)N[C@@H](CCSC)C(=O)N[C@@H](CC(=O)O)C(=O)N[C@@H](Cc1ccccc1)C(N)=O	inactive	
CO/N=C(\C(=O)N[C@@H]1C(=O)N2C(C(=O)O)=C(CSc3cnns3)CS[C@H]12)c1csc(N)n1	inactive	
NCCCC[C@H](NC(=O)[C@@H]1CCCN1C(=O)[C@@H]1CSSC[C@H](N)C(=O)N[C@@H](Cc2ccc(O)cc2)C(=O)N[C@@H](Cc2ccccc2)C(=O)N[C@@H](CCC(N)=O)C(=O)N[C@@H](CC(N)=O)C(=O)N1)C(=O)NCC(N)=O	inactive	
